For 20 compounds, Potency results are on record in PubChem BioAssay (NCATS).

“And” between values parts separate entries of the source, which are not always exact repeats. Equal entries are not always repeated. Inconclusive results are not listed. The source made the active and inactive calls. The call rests on the fitted dose curve; in most records, active means well fitted curve in the direction sought with a large enough effect; inconclusive means small, poorly fitted or top-dose-only effect, or another doubt; inactive means no such curve, though single readings can be large; an effect the other way counts as inactive or inconclusive.

Assay [1] can be described thus: qHTS of pediatric cancer cell lines to identify multiple opportunities for drug repurposing: Primary screen for U-2 OS cells (AID 1347096). Further: nearly all actives have a fitted effect of over 50% in size. Further: potency means the concentration at half of the fitted maximal effect. The method in brief: (§1)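 Viability after 48 h compound treatment at 37C, 500-1,000 cells/well, read as ATP luminescence with CellTiter-Glo. Primary screens used 11-point (MIPE, 0.78 nM-46 µM) or 8-point (NPC, 0.59 nM-46 µM) final concentrations; follow-up screens used 11-point dilutions.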
Background: In qHTS, concentration-response curves come from the screen itself.

The nature of assay [2]: qHTS of pediatric cancer cell lines to identify multiple opportunities for drug repurposing: Primary screen for Saos-2 cells (AID 1347097). Further: nearly all actives have a fitted effect of over 40% in size. Further: potency means the concentration at half of the fitted maximal effect. The essentials:
(§2)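 Primary screen of approved and investigational compounds on cells in growth media at 37 degrees C, 5% CO2. MIPE set at 11-point and NPC set at 8-point dilutions; viability scored by ATP-based luminescence at 48 hours.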

Assay [3] is described as follows: qHTS of pediatric cancer cell lines to identify multiple opportunities for drug repurposing: Primary screen for SK-N-SH cells (AID 1347098). Further: nearly all actives have a fitted effect of over 65% in size. Further: potency means the concentration at half of the fitted maximal effect. The essentials:
(§3)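 Cells (500-1,000/well) rested 5 h, then received compounds for 48 h; metabolically active cells were measured by CellTiter-Glo luminescence. Final concentrations spanned up to 46 µM (MIPE, 11-point) or 0.59 nM-46 µM (NPC, 8-point) in primary screens, 11-point in follow-ups.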

Assay [4] is described as follows: qHTS of pediatric cancer cell lines to identify multiple opportunities for drug repurposing: Primary screen for LAN-5 cells (AID 1347100). Further: potency means the concentration at half of the fitted maximal effect. The essentials:
as §1

Assay [5] is described as follows: qHTS of pediatric cancer cell lines to identify multiple opportunities for drug repurposing: Primary screen for BT-12 cells (AID 1347101). Further: nearly all actives have a fitted effect of over 25% in size. Further: potency means the concentration at half of the fitted maximal effect. The essentials:
as §3

A short description of assay [6]: qHTS of pediatric cancer cell lines to identify multiple opportunities for drug repurposing: Primary screen for Rh18 cells (AID 1347102). Further: nearly all actives have a fitted effect of over 65% in size. Further: potency means the concentration at half of the fitted maximal effect. The method in brief:
as §1

Assay [7] is described as follows: qHTS of pediatric cancer cell lines to identify multiple opportunities for drug repurposing: Primary screen for OHS-50 cells (AID 1347103). Further: nearly all actives have a fitted effect of over 40% in size. Further: potency means the concentration at half of the fitted maximal effect. The method in brief: as §3
Assay [8] can be described thus: qHTS of pediatric cancer cell lines to identify multiple opportunities for drug repurposing: Primary screen for RD cells (AID 1347104). Further: nearly all actives have a fitted effect of over 55% in size. Further: potency means the concentration at half of the fitted maximal effect. The essentials:
as §2

The nature of assay [9]: qHTS of pediatric cancer cell lines to identify multiple opportunities for drug repurposing: Primary screen for MG 63 (6-TG R) cells (AID 1347105). Further: nearly all actives have a fitted effect of over 50% in size. Further: potency means the concentration at half of the fitted maximal effect. The essentials: as §2
The nature of assay [10]: qHTS of pediatric cancer cell lines to identify multiple opportunities for drug repurposing: Primary screen for control Hh wild type fibroblast cells (AID 1347106).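 Further: series mostly up to about 46 µM; a drop in luminescence marks cytotoxicity and a rise apparent proliferation; nearly all actives have a fitted effect of over 55% in size.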 The essentials:
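Cells (500-1,000/well) in growth media were settled 5 h at 37 degrees C, then given compounds for 48 h. Viability was read as CellTiter-Glo luminescence. Primary runs used MIPE at 11 points (0.78 nM-46 µM) and NPC at 8 points (0.59 nM-46 µM); follow-ups used 11 points.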

Assay [11] is described as follows: qHTS of pediatric cancer cell lines to identify multiple opportunities for drug repurposing: Primary screen for Rh30 cells (AID 1347107). Further: nearly all actives have a fitted effect of over 75% in size. Further: potency means the concentration at half of the fitted maximal effect. The essentials:
as §1

Assay [12] in a line: qHTS of pediatric cancer cell lines to identify multiple opportunities for drug repurposing: Primary screen for Rh41 cells (AID 1347108). Further: nearly all actives have a fitted effect of over 70% in size. Further: potency means the concentration at half of the fitted maximal effect. The essentials:
as §2

Assay [13] is described as follows: qHTS of pediatric cancer cell lines to identify multiple opportunities for drug repurposing: Primary screen for NB1643 cells (AID 1347099). Further: nearly all actives have a fitted effect of over 50% in size. The essentials:
as §2

Assay [14] in a line: qHTS of pediatric cancer cell lines to identify multiple opportunities for drug repurposing: Confirmatory screen for NB1643 cells (AID 1347109). Further: nearly all actives have a fitted effect of over 45% in size. Further: potency means the concentration at half of the fitted maximal effect. The essentials: as §1
The nature of assay [15]: qHTS of pediatric cancer cell lines to identify multiple opportunities for drug repurposing: Confirmatory screen for SK-N-MC cells (AID 1347111).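 Further: cells exposed to compound for 48 h before the readout; nearly all actives have a fitted effect of over 70% in size.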 Further: potency means the concentration at half of the fitted maximal effect. The method in brief:
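SK-N-MC cells at 500-1,000 cells/well in growth media were pre-incubated 5 h, then exposed to compounds at 11-point dilutions for 48 h at 37 degrees C, 5% CO2. Viability was read as CellTiter-Glo luminescence.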

The nature of assay [16]: qHTS of pediatric cancer cell lines to identify multiple opportunities for drug repurposing: Confirmatory screen for BT-12 cells (AID 1347112). Further: nearly all actives have a fitted effect of over 55% in size. Further: potency means the concentration at half of the fitted maximal effect. The essentials: as §1
Assay [17] can be described thus: qHTS of pediatric cancer cell lines to identify multiple opportunities for drug repurposing: Confirmatory screen for LAN-5 cells (AID 1347113). Further: nearly all actives have a fitted effect of over 65% in size. Further: potency means the concentration at half of the fitted maximal effect. The method in brief: as §1
Assay [18] in a line: qHTS of pediatric cancer cell lines to identify multiple opportunities for drug repurposing: Confirmatory screen for DAOY cells (AID 1347114). Further: nearly all actives have a fitted effect of over 65% in size. Further: potency means the concentration at half of the fitted maximal effect. The method in brief: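 Viability measured as metabolically active cells via CellTiter-Glo luminescence following 48 hours of compound exposure, 11-point dilutions in confirmatory testing. 500-1,000 cells/well plated 5 hours before dosing; controls were DMSO and 2.3 µM bortezomib.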

Assay [19] is described as follows: qHTS of pediatric cancer cell lines to identify multiple opportunities for drug repurposing: Confirmatory screen for NB-EBc1 cells (AID 1347115). Further: nearly all actives have a fitted effect of over 45% in size. Further: potency means the concentration at half of the fitted maximal effect. The method in brief: as §1

As to `CCN(CC)CCn1c(=O)c(Cc2ccc(OC)cc2)nc2ccccc21`, the Potency result in assay [1], in assay [2], in assay [3], in assay [4], in assay [5] and in [6] was “inactive” in each case. Besides, the Potency entry in assay [7], in assay [8], in assay [9], in assay [10], in assay [11] and in assay [12] was “inactive” in each case.

Turning to `C[C@]12C=CC(=O)C=C1CC[C@@H]1[C@@H]2C(=O)C[C@@]2(C)[C@H]1CC[C@]2(O)C(=O)CO`, the Potency result in assay [1], in assay [2], in [3], in assay [13], in [4] and in [5] was “inactive” throughout. The Potency result in [6], in assay [8], in assay [9], in assay [10] and in assay [11] was “inactive” each time.

In the case of `NC1(c2ccc(-c3nc4ccn5c(=O)[nH]nc5c4cc3-c3ccccc3)cc2)CCC1`, the Potency entry in assay [1] and in [10] was “inactive” each time. Further, the Potency in assay [2] is 10.5 µM (active); in assay [3] it was 19.2 µM (active) and 17.2 µM (active); in assay [4], 3.72 µM (active); in assay [5], 21.7 µM (active) and 24.6 µM (active); in assay [6], 16800 nM (active); in assay [7] it was 344 nM (active) and 692 nM (active). Moreover, the Potency in [8] is 16.6 µM (active) and 13.3 µM (active); in assay [9], 7.43 µM (active) and 13.3 µM (active); in assay [11], 18700 nM (active); in [12], 11800 nM (active).

For the compound `COc1ncnc(NS(=O)(=O)c2ccc(N)cc2)c1OC`, the Potency entry in assay [1], in assay [2], in [3], in [4], in [5] and in assay [6] was “inactive” in each case. Besides, the Potency result in assay [7], in assay [8], in [9], in assay [10], in assay [11] and in [12] was “inactive” throughout.

In the case of `Nc1nc(N)c2nc(CNc3ccc(C(=O)NC(CCC(=O)O)C(=O)O)cc3)cnc2n1` (stereo unspecified), the Potency entry in [1], in assay [2], in assay [13], in assay [6], in assay [9] and in assay [11] was “inactive” in each case. The Potency entry in [12], in assay [14] and in assay [17] was “inactive” each time. Moreover, the Potency was 48.5 nM (active) in assay [5], 329 nM (active) in assay [15] and 928 nM (active) in assay [16].

As for `CC(N)C12CC3CC(CC(C3)C1)C2` (stereo unspecified), the Potency entry in assay [1], in assay [2], in [3], in [4], in assay [5] and in assay [6] was “inactive” in each case. The Potency result in [8], in assay [9], in assay [10], in assay [11] and in [12] was “inactive” each time.

For `CCN(C)C(=O)Oc1cccc([C@H](C)N(C)C)c1`, the Potency result in assay [1], in [2], in [3], in assay [4], in assay [5] and in assay [6] was “inactive” in each case. Further, the Potency result in assay [8], in assay [9], in [10], in assay [11] and in assay [12] was “inactive” each time.

For `Cc1cc(NS(=O)(=O)c2ccc(N)cc2)no1`, the Potency entry in assay [1], in assay [2], in [4], in assay [5], in assay [6] and in [7] was “inactive” in each case. In addition, the Potency entry in assay [8], in [9], in [10], in [11] and in assay [12] was “inactive” each time.

Turning to `O=S(=O)(O)CCS`, the Potency result in [1], in assay [2], in assay [3], in assay [4], in assay [5] and in [6] was “inactive” each time. Besides, the Potency entry in assay [8], in [9], in assay [10], in assay [11] and in assay [18] was “inactive” each time.

As to `CCOCC(O)COc1ccc(NC(=O)CC[S+](C)C)cc1` (stereo unspecified), the Potency result in assay [1], in [2], in [3], in assay [4], in assay [5] and in assay [6] was “inactive” each time. Further, the Potency result in assay [8], in assay [9], in [10] and in [11] was “inactive” in each case.

In the case of `Cn1nnc2c(C(N)=O)ncn2c1=O`, the Potency result in [1], in [2], in assay [3], in assay [4], in assay [5] and in [6] was “inactive” each time. The Potency entry in assay [8], in assay [9], in assay [10], in [11], in assay [12] and in assay [14] was “inactive” in each case. The Potency result in assay [15], in [16], in assay [17], in [18] and in assay [19] was “inactive” throughout.

With `CCCCS(=N)(=O)CCC(N)C(=O)O` (stereo unspecified), the Potency entry in [1], in assay [2], in [13], in [4], in assay [5] and in assay [6] was “inactive” in each case. Further, the Potency result in [7], in assay [8], in assay [9], in [10] and in assay [11] was “inactive” in each case.

Regarding `CCc1c2c(nc3ccc(OC(=O)N4CCC(N5CCCCC5)CC4)cc13)-c1cc3c(c(=O)n1C2)COC(=O)[C@]3(O)CC`, the Potency entry in [1] and in assay [10] was “inactive” in each case. Moreover, the Potency in assay [2] is 1.5 µM (active) and 1.32 µM (active); in [3], 7.7 µM (active); in assay [4] it was 1.33 µM (active) and 372 nM (active); in assay [5] it was 2430 nM (active); in [6], 18700 nM (active); in assay [9], 21.1 µM (active) and 1.48 µM (active). For the same compound, the Potency in [14] was 2610 nM (active); in assay [15], 737 nM (active); in [17] it was 2930 nM (active); in [19], 737 nM (active).

Take `COC(=O)Nc1nc2ccc(Sc3ccccc3)cc2[nH]1`: the Potency in [1] was 13300 nM (active); in [2], 841 nM (active) and 2.35 µM (active); in [4], 1.32 µM (active); in assay [5], 1.74 µM (active) and 4.32 µM (active); in assay [9], 668 nM (active) and 1.18 µM (active); in [15], 1040 nM (active). The Potency in assay [18] is 928 nM (active). Also, the Potency entry in assay [3], in assay [10] and in assay [11] was “inactive” in each case.

Turning to `O=NN(CCCl)C(=O)NC1CCCCC1`, the Potency entry in [1], in assay [2], in assay [3], in assay [4], in [5] and in assay [6] was “inactive” each time. In addition, the Potency entry in assay [7], in [8], in [9], in [10], in assay [11] and in assay [14] was “inactive” each time. In addition, the Potency result in [15], in assay [16], in assay [18] and in [19] was “inactive” each time.

As for `CC(=O)[C@H]1CC[C@H]2[C@@H]3CC=C4C[C@@H](O)CC[C@]4(C)[C@H]3CC[C@]12C`, the Potency entry in assay [1], in [2], in assay [13], in assay [4], in assay [5] and in assay [6] was “inactive” throughout. Besides, the Potency entry in [8], in assay [9], in assay [10] and in [11] was “inactive” throughout.

In the case of `Nc1[nH]c(=O)ncc1F`, the Potency result in [1], in assay [2], in assay [3], in [5], in assay [6] and in assay [8] was “inactive” in each case. Further, the Potency entry in assay [9], in [10], in assay [11], in assay [12], in assay [14] and in assay [15] was “inactive” in each case. In addition, the Potency result in [16], in [18] and in assay [19] was “inactive” each time.

As for `COc1cc(NS(=O)(=O)c2ccc(N)cc2)nc(OC)n1`, the Potency result in assay [1], in assay [2], in [3], in [4], in assay [5] and in assay [6] was “inactive” in each case. The Potency entry in assay [8], in assay [9], in [10], in assay [11] and in assay [12] was “inactive” in each case.

With `O=C(O)c1cc(=O)[nH]c(=O)[nH]1`, the Potency entry in [1], in [2], in assay [13], in [4], in assay [5] and in assay [6] was “inactive” throughout. In addition, the Potency entry in [7], in assay [8], in [9], in assay [10], in assay [11] and in assay [12] was “inactive” throughout.

On to `CC(C)OC(=O)OCOP(=O)(CO[C@H](C)Cn1cnc2c(N)ncnc21)OCOC(=O)OC(C)C`, for which the Potency entry in assay [1], in [2], in [13], in assay [4], in [6] and in assay [8] was “inactive” each time. Further, the Potency entry in assay [9], in assay [10] and in [11] was “inactive” each time.
